# Assay results published in PubChem BioAssay (NCATS).
# Values without a mark were called inactive. Records with an inconclusive call do not appear. Where a call stands in place of a potency, no number is given. Active and inactive are the calls of the source. Calls come from the whole dose curve; as a rule, active = well fitted curve in the direction sought with a large enough effect; inconclusive = small, poorly fitted or top-dose-only effect, or another doubt; inactive = no such curve, though single readings can be large; an effect the other way counts as inactive or inconclusive.
# What was measured:
# [1] = qHTS to identify inhibitors of the type 1 interferon - major histocompatibility complex class I in skeletal muscle: primary screen against the NCATS Pharmaceutical Collection (AID 1347407);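 note: luminescence of HiBiT knocked into endogenous HLA-B as interferon-induced MHC class I level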
# Summary of the method: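 Cells were seeded with 4 ng/ml IFN-beta, incubated 1 h, then dosed with compounds over eight 1:5 steps up to 46 uM final. After 24 h at 37 C, HiBiT lytic reagent was added and luminescence read after 10 min lysis in the dark.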
# [2] = molecular target: Protein phosphatase 1D (Homo sapiens) (UniProt O15297); test: RapidFire Mass Spectrometry qHTS Assay for Modulators of WT P53-Induced Phosphatase 1 (WIP1) (AID 1347424);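 note: amount of dephosphorylated VEPPL-S-QETFS peptide product formed by WIP1; series mostly up to about 63 µM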
# Protein phosphatase 1D (Homo sapiens), sequence (O15297 whole entry, looked up): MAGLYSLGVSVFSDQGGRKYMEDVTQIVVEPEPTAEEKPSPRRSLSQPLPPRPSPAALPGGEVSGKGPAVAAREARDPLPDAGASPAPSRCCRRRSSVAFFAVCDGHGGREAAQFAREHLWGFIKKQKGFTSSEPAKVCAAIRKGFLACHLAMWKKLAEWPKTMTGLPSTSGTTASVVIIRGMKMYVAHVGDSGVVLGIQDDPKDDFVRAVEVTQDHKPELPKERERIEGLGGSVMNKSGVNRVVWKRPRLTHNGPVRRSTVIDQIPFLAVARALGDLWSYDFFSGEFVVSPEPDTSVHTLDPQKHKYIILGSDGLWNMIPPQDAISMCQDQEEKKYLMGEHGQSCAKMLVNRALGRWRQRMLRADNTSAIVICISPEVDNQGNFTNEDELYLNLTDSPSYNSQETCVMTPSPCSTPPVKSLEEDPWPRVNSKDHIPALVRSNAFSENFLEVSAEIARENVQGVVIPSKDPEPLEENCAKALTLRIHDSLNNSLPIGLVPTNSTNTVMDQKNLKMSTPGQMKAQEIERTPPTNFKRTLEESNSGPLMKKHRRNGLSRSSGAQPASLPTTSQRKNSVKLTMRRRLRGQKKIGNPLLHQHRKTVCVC
# Summary of the method: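 10 nM WIP1 preincubated with compounds 1 hr at room temperature in pH 7.5 Tris buffer with 30 mM MgCl2, 1 mM TCEP; 2 uM VEPPL-pS-QETFS phosphopeptide for 5 min, formic acid quench; dephosphorylated product quantified by RapidFire MS against labelled standard.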
# [3] = Primary qHTS for inhibitors of La Crosse Virus (LACV) - induced cell death in SH-SY5Y cells (AID 1508616);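 note: top concentration of the series differs between compounds; higher means more rescue of cells from virus-induced death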
# Summary of the method: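 Luminescent ATP readout (ATPLite 1step, 5 min room temperature) measured rescue from LACV-induced death after 6 days of infection at 0.01 MOI; normalized to infected DMSO wells and uninfected DMSO wells.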
# [4] = molecular target: Calcium and integrin-binding protein 1 (Homo sapiens) (UniProt Q99828); test: Primary qHTS for Identification of Calcium Integrin Binding Protein 1 (CIB1) Competitor (AID 1508620);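 note: GST tagged CIB1 binding a fluorescein labelled alphaIIb integrin peptide tracer; top concentration of the series differs between compounds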
# Calcium and integrin-binding protein 1 (Homo sapiens), sequence (Q99828 whole entry, looked up): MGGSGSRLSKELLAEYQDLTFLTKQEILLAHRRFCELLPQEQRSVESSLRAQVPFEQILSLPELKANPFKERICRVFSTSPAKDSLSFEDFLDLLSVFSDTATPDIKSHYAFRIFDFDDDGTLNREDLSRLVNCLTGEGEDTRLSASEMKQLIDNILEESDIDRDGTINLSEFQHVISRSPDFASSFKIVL
# Summary of the method: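 Fluorescence polarization competition: GST-tagged CIB1 (1 uM final) preincubated with compound 15 min at room temperature, then FITC-labelled alphaIIb peptide (100 nM final) added. After 15 min at room temperature, polarization read at Ex 480/Em 540.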
# [5] = molecular target: Protein phosphatase 1D (Homo sapiens) (UniProt O15297); test: Rhodamine-PBP qHTS Assay for Modulators of WT P53-Induced Phosphatase 1 (WIP1) (AID 1347425)
# Summary of the method: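 The read-out is the change in Rhodamine-PBP fluorescence (f1 - f0, ex 525/em 598 nm) as Pi is released, read each minute for 11 min. Final reaction: 5 nM WIP1, 10 uM phosphopeptide VEPPL-pS-QETFS, 10 uM Rh-PBP, 50 mM Tris-HCl pH 7.5, 30 mM MgCl2. Compound was preincubated with enzyme for 1 hour at room temperature.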
# [6] = qHTS to identify inhibitors of the type 1 interferon - major histocompatibility complex class I in skeletal muscle: primary screen against the NCATS Mechanism Interrogation Plate v5.0 (MIPE) Libary (AID 1347411); note: nearly all actives have a fitted effect of over 65% in size
# Summary of the method: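 Immortalized human C25cl48 myoblasts with HiBit knocked into endogenous HLA-B*08:01 were stimulated with 4.0 ng/ml IFN-beta and exposed to compounds (11-point 1:3 titration, top 46 uM final) for 24 hrs at 37 C; HiBiT lytic luminescence measured.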
# [7] = Validation qHTS assay for inhibitors of Activation Induced Cytidine Deaminase (AID): UDG Counterscreen signal (AID 1347427); note: potency is the fitted concentration of half-maximal effect
# Summary of the method: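 Counterscreen read of UDG activity (2 U/mL, 4/3x) in the FRET deamination format with AID (1 uM, 4/3x), DJC20/DJC23 substrates (250 nM, 4x), 4 h at room temperature. NaOH stop, fluorescence at 560 ex/665 em.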
# [8] = molecular target: Single-stranded DNA cytosine deaminase (Homo sapiens) (UniProt Q9GZX7); test: Validation qHTS assay for inhibitors of Activation Induced Cytidine Deaminase (AID): AID signal (AID 1347429); note: potency is the fitted concentration of half-maximal effect
# Single-stranded DNA cytosine deaminase (Homo sapiens), sequence (Q9GZX7 whole entry, looked up): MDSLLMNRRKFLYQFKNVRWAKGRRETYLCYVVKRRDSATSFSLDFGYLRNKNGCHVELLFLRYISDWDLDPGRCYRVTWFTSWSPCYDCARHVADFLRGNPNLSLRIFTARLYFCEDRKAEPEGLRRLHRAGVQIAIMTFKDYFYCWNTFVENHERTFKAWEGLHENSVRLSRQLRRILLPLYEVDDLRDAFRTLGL
# Summary of the method: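 AID and UDG were combined and compounds added at final up to 114 uM, then DJC20/DJC23 FRET substrate was added for 4 hr at room temperature. NaOH was then added for 30 min before fluorescence was read at 540/590 nm.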
# [9] = molecular target: Calcium and integrin-binding protein 1 (Homo sapiens) (UniProt Q99828); test: Validation qHTS for Identification of Calcium Integrin Binding protein 1 (CIB1) Competitor (AID 1508618)
# Summary of the method: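 CIB1-GST (1 uM final) incubated 15 min at room temperature with compounds (up to 114 uM), then FITC-labelled alphaIIb peptide (100 nM) added. FP read (Ex 480/Em 540) after 15 min, pH 7.4 buffer containing 5 mM CaCl2.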
# [10] = qHTS for inhibitors of adenylyl cyclases using a fission yeast platform: a pilot screen against the NCATS LOPAC library (AID 1347410)
# Summary of the method: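 Growth medium went into the plates first, then compounds were pinned (final up to 57 µM), then CHP2027 yeast were added. Plates were incubated overnight (18 h) at 30C in the dark, and GFP was measured by laser scanning cytometry.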
# [11] = Counterscreen qHTS for small molecule stabilizers of the endoplasmic reticulum resident proteome: GLuc-NoTag assay (AID 1508627);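 note: SH-SY5Y cells given compound then 100 nM thapsigargin to empty ER calcium; series mostly up to about 76 µM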
# Summary of the method: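 SH-SY5Y cells stably expressing constitutively secreted GLuc without SERCaMP tag, exposed to compound for 19 hr, then to 100 nM thapsigargin for 4 hr at 37C. Medium luciferase was read by coelenterazine luminescence without lysis.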
smiles,measurement,setting,value
CCN(CC)CCNC(C(=O)OCCC(C)C)c1ccccc1 (centres undefined),Potency,[1],inactive
same,outcome,[2],inactive
same,outcome,[3],inactive
same,outcome,[4],inactive
CCCc1c(OCCCCc2nn[nH]n2)ccc(C(C)=O)c1O,Potency,[1],inactive
same,outcome,[5],inactive
same,outcome,[3],inactive
same,outcome,[4],inactive
O=C(O)[C@H](O)c1ccccc1,Potency,[1],inactive
same,outcome,[2],inactive
same,outcome,[5],inactive
same,outcome,[4],inactive
COc1ccc2[nH]c(S(=O)Cc3ncc(C)c(OC)c3C)nc2n1 (centres undefined),Potency,[6],inactive
same,outcome,[2],inactive
same,outcome,[5],inactive
same,outcome,[3],inactive
CCCCCCCCCCCCCCCCCCOCC(O)CO (centres undefined),Potency,[1],inactive
same,outcome,[2],inactive
same,outcome,[3],inactive
same,outcome,[4],inactive
OCc1cc(C(O)CNCCCCCCOCCCCc2ccccc2)ccc1O (centres undefined),Potency,[1],inactive
same,outcome,[2],inactive
same,Potency,[7],inactive
same,Potency,[8],inactive
same,outcome,[3],inactive
same,outcome,[9],inactive
same,outcome,[4],inactive
Cc1ncc(COP(=O)(O)O)c(C=O)c1O,Potency,[1],inactive
same,outcome,[2],inactive
same,outcome,[3],inactive
same,outcome,[4],inactive
Cc1cc(N)c2ccccc2[n+]1CCCCCCCCCC[n+]1c(C)cc(N)c2ccccc21,outcome,[10],inactive
same,Potency,[7],89.1 µM (active)
same,Potency,[8],50.1 µM (active)
same,outcome,[3],inactive
same,outcome,[9],inactive
same,outcome,[4],inactive
COc1ccc(S(=O)(=O)Nc2nnc(CC(C)C)s2)cc1,Potency,[1],inactive
same,outcome,[2],inactive
same,outcome,[3],inactive
same,outcome,[4],inactive
CCCCN(CCCC)CCCOC(=O)c1ccc(N)cc1,Potency,[1],inactive
same,outcome,[2],inactive
same,outcome,[3],inactive
same,outcome,[4],inactive
CC(O)CN(CCN(CC(C)O)CC(C)O)CC(C)O (centres undefined),outcome,[2],inactive
same,outcome,[3],inactive
same,outcome,[4],inactive
CO/N=C(\C(=O)N[C@@H]1C(=O)N2C(C(=O)O)=C(CSc3nc(=O)c(O)nn3C)CS[C@H]12)c1csc(N)n1,outcome,[5],inactive
same,outcome,[3],inactive
same,outcome,[4],inactive
[Cl][In]([Cl])[Cl],outcome,[4],inactive
Nc1ccc(S(=O)(=O)Nc2ccc(Cl)nn2)cc1,outcome,[2],inactive
same,outcome,[5],inactive
same,outcome,[3],inactive
same,outcome,[4],inactive
Nc1nc2c(ncn2CCC(CO)CO)c(=O)[nH]1,outcome,[2],inactive
same,outcome,[5],inactive
same,outcome,[3],inactive
same,outcome,[4],inactive
CCCOC(=O)c1ccccc1,outcome,[2],inactive
same,outcome,[5],inactive
same,outcome,[3],inactive
same,outcome,[4],inactive
CC(COc1ccccc1)NC(C)C(O)c1ccc(O)cc1 (centres undefined),outcome,[2],inactive
same,outcome,[5],inactive
same,outcome,[3],inactive
same,outcome,[4],inactive
C/C(=C(\CCOP(=O)(O)O)SC(=O)c1ccccc1)N(C=O)Cc1cnc(C)nc1N,"activity change, negative = inhibition",[2],3.91% [at 6.17 µM]
same,"activity change, negative = inhibition",[5],-15.2% [at 4.81 µM]
same,activity change,[3],-1.14% [at 0.431 µM]
same,"activity change, negative = inhibition",[4],-4.19% [at 12.4 µM]
CN1[C@@H]2CC[C@H]1CC(OC(=O)C(O)c1ccccc1)C2 (some centres undefined),outcome,[2],inactive
same,outcome,[5],inactive
same,outcome,[3],inactive
same,outcome,[4],inactive
O=C1NS(=O)(=O)c2ccccc21,outcome,[2],inactive
same,outcome,[5],inactive
same,outcome,[3],inactive
same,outcome,[4],inactive
CCCCN1CCCC[C@H]1C(=O)Nc1c(C)cccc1C,outcome,[2],inactive
same,outcome,[5],inactive
same,outcome,[3],inactive
same,outcome,[4],inactive
O=c1cc(CO)occ1O,outcome,[2],inactive
same,outcome,[5],inactive
same,outcome,[3],inactive
same,outcome,[4],inactive
same,Potency,[11],inactive
Oc1cn2c(n1)Nc1ccc(Cl)c(Cl)c1C2,outcome,[2],inactive
same,outcome,[5],inactive
same,outcome,[3],inactive
same,outcome,[4],inactive
[O-][n+]1cccc(CO)c1,outcome,[2],inactive
same,outcome,[5],inactive
same,outcome,[3],inactive
same,outcome,[4],inactive
O=C(O)CC(O)C(=O)O (centres undefined),outcome,[2],inactive
same,outcome,[3],inactive
same,outcome,[4],inactive
O=c1cc[nH]c(=S)[nH]1,outcome,[2],inactive
same,outcome,[5],inactive
same,outcome,[3],inactive
same,outcome,[4],inactive
Cc1c(Cl)cccc1Nc1ccccc1C(=O)O,outcome,[3],inactive
same,outcome,[4],inactive
Cc1cc(CC(=O)O)n(C)c1C(=O)c1ccc(Cl)cc1,outcome,[2],inactive
same,outcome,[5],inactive
same,outcome,[3],inactive
same,outcome,[4],inactive
CCn1cc(C(=O)O)c(=O)c2cnc(N3CCNCC3)nc21,outcome,[2],inactive
same,outcome,[5],inactive
same,outcome,[3],inactive
same,outcome,[4],inactive
CCOC(CN1CCN(CC(C)C(=O)c2ccccc2)CC1)c1ccccc1 (centres undefined),outcome,[2],inactive
same,outcome,[5],inactive
same,outcome,[3],inactive
same,outcome,[4],inactive
O=C(CCCN1CCN(c2ccccn2)CC1)c1ccc(F)cc1,outcome,[2],inactive
same,outcome,[3],inactive
same,outcome,[4],inactive
CCOC(=O)[C@H](CCc1ccccc1)N[C@@H](C)C(=O)N1C(=O)N(C)C[C@H]1C(=O)O,outcome,[2],inactive
same,outcome,[5],inactive
same,outcome,[3],inactive
same,outcome,[4],inactive
COc1ccc2cc1Oc1ccc(cc1)C[C@H]1c3c(cc4c(c3Oc3cc5c(cc3OC)CCN(C)[C@@H]5C2)OCO4)CCN1C,outcome,[2],inactive
same,outcome,[5],inactive
same,outcome,[3],inactive
same,outcome,[4],inactive
CC(=O)O[C@@]12CO[C@@H]1C[C@H](O)[C@@]1(C)C(=O)[C@H](O)C3=C(C)[C@@H](OC(=O)[C@H](O)[C@@H](NC(=O)OC(C)(C)C)c4ccccc4)C[C@@](O)([C@@H](OC(=O)c4ccccc4)[C@H]21)C3(C)C,outcome,[2],inactive
same,outcome,[5],inactive
same,outcome,[3],inactive
same,outcome,[4],inactive
CC(=O)Oc1ccc(C2(c3ccc(OC(C)=O)cc3)C(=O)Nc3ccccc32)cc1,outcome,[2],inactive
same,outcome,[5],inactive
same,outcome,[3],inactive
same,outcome,[4],inactive
CC(C)(C)C(=O)NCCCC(=O)O,outcome,[2],inactive
same,outcome,[5],inactive
same,outcome,[3],inactive
same,outcome,[4],inactive
N[C@@H](CSSC[C@H](N)C(=O)O)C(=O)O,"activity change, negative = inhibition",[2],-0.373% [at 0.505 µM]
same,"activity change, negative = inhibition",[5],14.5% [at 0.575 µM]
same,activity change,[3],-4.86% [at 0.0343 µM]
same,"activity change, negative = inhibition",[4],1.18% [at 1.07 µM]
CC1(C)S[C@@H]2[C@H](NC(=O)Cc3ccccc3)C(=O)N2[C@H]1C(=O)O (tested in a mixture with another compound),outcome,[2],inactive
same,outcome,[3],inactive
same,outcome,[4],inactive
C[C@H]1O[C@H](O[C@H]2[C@H](O)[C@@H](O)[C@@H](O[C@H]3[C@H](O)[C@@H](O)[C@H](O)O[C@@H]3CO)O[C@@H]2CO)[C@H](O)[C@@H](O)[C@@H]1N[C@H]1C=C(CO)[C@@H](O)[C@H](O)[C@H]1O,outcome,[2],inactive
same,outcome,[5],inactive
same,outcome,[3],inactive
same,outcome,[4],inactive
O=c1[nH]cnc2c1ncn2[C@@H]1O[C@H](CO)[C@@H](O)[C@H]1O,outcome,[2],inactive
same,outcome,[5],inactive
same,outcome,[3],inactive
same,outcome,[4],inactive
CCCCCCCCCCCCOS(=O)(=O)O,outcome,[2],inactive
same,outcome,[3],inactive
CC(=O)Oc1c(C)c(C)c2c(c1C)CC[C@@](C)(CCC[C@H](C)CCC[C@H](C)CCCC(C)C)O2,outcome,[2],inactive
same,outcome,[5],inactive
same,outcome,[3],inactive
same,outcome,[4],inactive
CC[N+](CC)(CC)CCOc1ccc(/C=C/c2ccccc2)cc1,outcome,[2],inactive
same,outcome,[3],inactive
same,outcome,[4],inactive
CCCCC(CC)COC(=O)c1ccccc1O (centres undefined),outcome,[2],inactive
same,outcome,[5],inactive
same,outcome,[3],inactive
same,outcome,[4],inactive
